# A selection: hits, their analogues and other compounds. The true share with any hit is near 0.9%.
# gsp agonist = qHTS for Agonist of gsp, the Etiologic Mutation Responsible for Fibrous Dysplasia/McCune-Albright Syndrome: qHTS; gsp mutant cells, cAMP HTRF, 30 min; Potency, µM (doses to about 76.9 µM), for inactives: at the highest dose activation (cAMP increase), hits mostly activators; 340,000 tested, 0.13% active; AID 624287, 2012; active = well fitted activation curve with a large enough effect; inconclusive = small, poorly fitted or top-dose-only effect, or another doubt; inactive = no such curve, though single readings can be large or run the other way; cell line not stated here;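 also: phosphodiesterase inhibitor Ro 20-1724 added with compounds to block cAMP breakdown; potency is read from the fitted curve at half-maximal effect; nearly all actives have a fitted effect of over 60% in size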
#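 Cells in DMEM/10% FBS with G418 were pretreated with compounds in DMSO plus […] (300 uM stock) for 30 min at 37C. cAMP was measured by HTRF (cAMP-d2 plus anti-cAMP antibody-K) after 30 min at room temperature.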
# RXFP1 ag = qHTS Assay for Agonists of the Relaxin Receptor RXFP1 | Relaxin receptor 1 (Homo sapiens), Q9HBX9 | HEK293T-RXFP1 cAMP TR-FRET, 30 min; response scale: percent of porcine relaxin response, buffer zero | Potency, µM (doses to about 57.5 µM), without a hit: at the highest dose activation, actives largely listed as activators | 370,000 tested, 0.3% active; active = well fitted activation curve with a large enough effect; inconclusive = small, poorly fitted or top-dose-only effect; also: potency is read from the fitted curve at half-maximal effect; % is scaled to controls: 0 for no effect and ±100 for the full control effect; nearly all actives have a fitted effect of over 60% in size
# Target sequence (Q9HBX9 whole entry, looked up): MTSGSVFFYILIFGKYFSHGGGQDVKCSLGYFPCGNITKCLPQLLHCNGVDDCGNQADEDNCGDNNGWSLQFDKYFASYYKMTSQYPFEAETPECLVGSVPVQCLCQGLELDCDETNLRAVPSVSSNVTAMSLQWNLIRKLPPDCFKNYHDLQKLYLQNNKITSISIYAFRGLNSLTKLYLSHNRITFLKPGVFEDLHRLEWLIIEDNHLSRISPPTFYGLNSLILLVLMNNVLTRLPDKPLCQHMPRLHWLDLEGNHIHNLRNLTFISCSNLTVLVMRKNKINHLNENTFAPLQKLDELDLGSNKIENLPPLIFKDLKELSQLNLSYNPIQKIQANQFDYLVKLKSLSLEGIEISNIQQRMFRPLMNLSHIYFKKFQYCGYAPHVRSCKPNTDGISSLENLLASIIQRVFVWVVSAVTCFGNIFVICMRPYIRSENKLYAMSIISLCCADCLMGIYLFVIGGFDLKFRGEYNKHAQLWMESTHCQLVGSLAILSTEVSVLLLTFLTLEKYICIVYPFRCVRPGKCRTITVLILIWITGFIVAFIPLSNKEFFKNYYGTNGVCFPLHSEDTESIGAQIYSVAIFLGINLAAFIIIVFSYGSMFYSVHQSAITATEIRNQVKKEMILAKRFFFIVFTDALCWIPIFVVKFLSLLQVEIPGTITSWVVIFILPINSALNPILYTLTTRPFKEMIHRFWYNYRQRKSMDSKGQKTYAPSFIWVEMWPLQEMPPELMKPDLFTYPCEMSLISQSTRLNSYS
#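 HEK293T cells stably expressing RXFP1 were pretreated with the PDE4 inhibitor Ro 20174, exposed to compounds for 30 min at 37C, lysed, and cAMP was read by TR-FRET. Data normalized to buffer (basal) and 29 nM porcine relaxin (100%).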
# RXFP1 antagonist = qHTS Assay for Antagonists of the Relaxin Receptor RXFP1; 350,000 tested, 0.59% active; Relaxin receptor 1 (Homo sapiens), Q9HBX9; HEK293-RXFP1, relaxin-stimulated cAMP HTRF, 30 min; active compounds read low; activity change, negative = inhibition, % at 57.5 µM;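 active = activity change of -60% or lower, but not beyond a set lower limit; inconclusive = change between -60% and -40%, or beyond the set limit; inactive = change above -40%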; also: % is scaled to controls: 0 for no effect and ±100 for the full control effect
# gsp antag = qHTS for Antagonists of gsp, the Etiologic Mutation Responsible for Fibrous Dysplasia/McCune-Albright Syndrome: qHTS; AID 624288, 2012; gsp-mutant cells, cAMP HTRF, 30 min; Potency, µM (series often up to 76.9 µM), for the others: at the highest dose activity change, negative = inhibition, most hits filed as inhibitors; 340,000 tested, 0.4% active; calls by dose curve; cell line not stated here;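 also: intracellular cAMP measured with PDE inhibitor Ro 20-1724 present during compound exposure; potency is read from the fitted curve at half-maximal effect; % is scaled to controls: 0 for no effect and ±100 for the full control effect; nearly all actives have a fitted effect of over 65% in size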
#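 Cells in G418 medium, seeded 16-24 h, 37C; buffer exchange to DPBS + 1 mM CaCl2, 0.5 mM MgCl2, 0.05% BSA; cpds in DMSO + […] (300 uM stock), 30 min 37C; HTRF cAMP detection.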
# The depositor's hits bear a star; ? = inconclusive; . = not tested or not shown; + = active, no number; ! = a repeat was not active; [ ] = dose if it differs, or a comment.
SMILES,gsp agonist,RXFP1 ag,RXFP1 antagonist,gsp antag
O=C(NCc1ccccc1Cl)c1ccccc1NC(=O)c1nsc2ccccc12,.,4%,-10,.
Cc1ccc(-n2c(C)nc3c(cnn3-c3ccccc3Cl)c2=O)cc1C,11%,1%,3,-1%
N#CC1=C2CCCCC2(O)NC1=O (centres undefined),17%,.,2,.
O=C(CCCCCN1C(=O)c2ccccc2C1=O)Nc1ccc(C(=O)O)cc1,-6%,1%,1,7%
O=c1c2ccccc2n(Cc2cccc(F)c2)c(=O)n1Cc1ccccc1Cl,.,-4%,-13,.
COc1ccc2[nH]c(=O)c(CN(CC3CCCO3)C(=O)Nc3ccc(F)cc3)cc2c1 (centres undefined),11%,-1%,.,32µM*
Cc1nc2ccccc2c2c1CC(C)S2 (centres undefined),8.9µM*,8%,14,1%
Nc1ccc(N=Nc2ccccc2O)c(N)c1,-4%[15.4 µM],.,3,-4%
O=C(N/N=C/c1c[nH]c2c1ccc1ccccc12)c1ccc([N+](=O)[O-])cc1,-2%[15.4 µM],-2%,-68*,-7%
CCOc1ccccc1C(=O)Nc1c(NC)c2ccccc2oc1=O,.,2%,2,.
COc1ccccc1Nc1c2c(nc3ccc(NC(=O)c4ccccc4F)cc13)CCCC2,.,2%,-66*,.
CCCCN(C)C(=O)c1ccc2c(c1)N(Cc1ccc(F)cc1)C(=O)c1ccccc1S2(=O)=O,.,-1%,-1,.
O=C(NCCCN1CCN(c2ccccc2)CC1)c1nnc(Cc2ccc(F)cc2)o1,.,0%,-7,.
CC(C)(C)C(=O)N1N=C(c2ccc(NS(C)(=O)=O)cc2)CC1c1cccs1 (centres undefined),0%[15.4 µM],0%,?,11µM*
C/C(=N\NC(=O)c1ccccc1[N+](=O)[O-])c1ccc(Br)s1,-6%[15.4 µM],1%,-66*,2%
COc1ccc(/C=C2/SC(=S)N(CCC(=O)O)C2=O)cc1,4%,-1%,-4,-35%
Cc1ccc(OCC(=O)Nc2ccc3nc(Nc4cccc(Cl)c4)cc(C)c3c2)cc1,.,14µM*,-11,.
NC(=O)NC1N=C([O][Al])NC1=O (centres undefined),.,.,5,.
CC(=O)c1c(C)n(-c2cccc(C)c2)c2ccc(OC(=O)COc3ccccc3)cc12,.,1%,.,.
CCCOc1ccc2c(c1)CC[C@@H]1[C@@H]2CC[C@]2(C)C(OC)CC[C@@H]12 (some centres undefined),.,.,-10,.
O=C(O)c1ccc(Nc2nc3c(s2)CCCC3)cc1,10µM*,-2%,-8,-15%
O=C1NN=C(c2ccc(Br)cc2)CC1c1ccc(Cl)cc1 (centres undefined),-20%,2%,-61*,-3%
CCN(c1ccc(OC)cc1)S(=O)(=O)c1nnc(NC(=O)c2ccccc2Cl)s1,5%,0%,-60*!,?
CCOC(=O)c1nnn(CC(=O)Nc2cc(C)cc(C)c2)c1C(=O)OCC,.,1%,-9,.
O=C1Cc2cc(CCN3CCN(c4nsc5ccccc45)CC3)c(Cl)cc2N1,.,4%,-107*,.
SMILES,gsp agonist,RXFP1 ag,RXFP1 antagonist,gsp antag
Cc1ccc2c(c1)cc(C(=O)NCc1ccccc1C)n2C,.,?,-4,.
Cc1nc2c(cnn2-c2ccccc2Cl)c(=O)n1-c1ccc(N2CCC(C)CC2)cc1,5%,1%,0,35µM*
COc1ccc(S(=O)(=O)N2CCC(c3ccncc3)CC2)cc1OC,.,1%,-2,.
COc1ccc(-c2csc(NC(=O)c3ccccc3NS(=O)(=O)c3ccc(F)c(F)c3)n2)cc1,-13%[15.4 µM],1%,-27,32µM*
Cc1cccc(-n2c(-c3csc(C(C)C)c3)n[nH]c2=S)c1,17%,0%,-71*,-30%
CC(C)N(Cc1ccccc1)C(=O)COC(=O)c1cnc(Cl)c(Cl)c1,9%,.,-72*,-27%
c1ccc(C(O[C@H]2CCCN(CCc3ccc4c(c3)OCO4)C2)c2ccccc2)cc1,.,.,-62*,.
Cc1nn(S(=O)(=O)c2cccs2)c(C)c1Sc1ccc([N+](=O)[O-])cc1,-4%,3%,-5,25µM*
CCOC(=O)c1c(CSC(=N)N)n(-c2ccccc2)c2cc(Br)c(OC(C)=O)cc12,2%[15.4 µM],0%,-61*,1%
Cc1cc(C)cc(NC(=O)N2CCN(c3cc(-c4noc(C)n4)ccc3C)CC2)c1,.,2%,.,.
Cc1cccc(N2CCN(C(=O)c3noc4c3CCCCC4)CC2)c1C,.,2%,-15,.
CCN(CC)C(=O)c1sc2c(c1C)c(=O)n(-c1ccccc1)c(=O)n2Cc1c(C)cc(C)cc1C,.,-1%,-6,.
COc1ccc(-c2nc3nc(C)cc(Nc4cccc(C(F)(F)F)c4)n3n2)cc1,.,32µM*,-2,.
COc1cc(C2c3c(oc4ccccc4c3=O)C(=O)N2c2nccs2)ccc1O (centres undefined),-41%[15.4 µM],0%,-105*,2%
O=C(CCCCCn1c(=O)c2sccc2n(Cc2ccccc2Cl)c1=O)NCc1ccc2c(c1)OCO2,.,32µM*,-6,.
COc1ccc(CN(C)CC(O)COc2ccc(-c3ccccc3)cc2)cc1OC (centres undefined),13%,-2%,-66*,5%
CCOc1ccc(-n2c(SCC(=O)NCC3CCCO3)nc3c([nH]c4ccccc43)c2=O)cc1 (centres undefined),.,1%,.,.
CCCCNC(=S)NCC(c1ccccc1)c1c[nH]c2ccccc12 (centres undefined),-15%,1%,-9,-29%
COc1ccc(OC)c(NC(=O)COC(=O)c2n[nH]c3ccccc23)c1,-33%,1%,-7,45µM*
C=C(C)Cn1c(-c2ccncc2)n[nH]c1=S,-19%[15.4 µM],1%,-67*,.
CCOc1ccc(CCNC(=O)CCCn2c(=O)c3cccn3c3cccnc32)cc1OCC,0%,?,-96*!,?
Cc1ccc(NC(=O)c2cc(N3C(=O)C=CC3=O)ccc2N2CCOCC2)cc1Cl,2%,-1%,-71*,18%
COc1cc(OC)c(NC(=O)c2cc3ccccc3cc2O)cc1Cl,-4%,.,-19,32µM*
Cc1ccnc(NC(=O)c2cccc(S(=O)(=O)Nc3ccc(C)cc3C)c2)c1,?,.,-77*,-24%
O=C(/C=C/c1ccco1)Nc1sc2c(c1C(=O)O)CCC2,3%,0%,10,40µM*
Cc1ccc(NC2=NCC(=O)N2C2CCCC2)cc1C,-30%[15.4 µM],-2%,-69*,3%
COC(=O)c1ccccc1N=Nc1c(N)n[nH]c1N,-2%[15.4 µM],-3%,-8,-26%
